Growth inhibition data for 40 compounds are collected here from PubChem BioAssay (NCI).

Compounds without any hit were thinned out: in the full panel of roughly 79,000, 15% have a hit. A number with no mark means an inactive call. Cut-off read from the data, not from the text of the source: active = growth inhibition above about 70%; inactive = the rest.

The nature of the assay: NCI Yeast Anticancer Drug Screen. Data for the bub3 strain (AID 167). The conditions noted are these: S. cerevisiae bub3 mutant strain, at 50.0 µM, hits give high values. How it is done: Growth inhibition of yeast strains with defined genetic alterations is measured as a screen for potential anti-cancer activity. Selected strains with alterations in DNA damage repair or cell cycle control were exposed to compounds and growth inhibition was measured relative to vehicle treated controls. The strain used in this assay is bub3
Turning to `COc1ccc2c(c1)N(S(=O)(=O)c1ccc(C)cc1)C[C@@H]1c3cc(O)c(OCc4ccccc4)cc3O[C@H]21`, the growth inhibition was 2.4%.
Take `Brc1ccc(Br)nc1`: the growth inhibition is -10.1%.
On to `COC(C)CCOC(=O)c1ccccc1` (stereo not given), for which the growth inhibition was -29.9%.
In the case of `Clc1nnc(-c2ccccc2)s1`, the growth inhibition was 8.2%.
With `CC(=O)NCC(C)(C)C`, the growth inhibition is -32%.
Take `CC[N+](C)(C)CC(O)(O)C(F)F`: the growth inhibition is -26.8%.
As for `CCC(C)N=C1NS(=O)(=O)c2ccccc21` (stereo not given), the growth inhibition is -8.55%.
As for `N#CCCn1nc(SCc2ccccc2)c(=O)[nH]c1=O`, the growth inhibition was -1.65%.
`[N-]=[N+]=Nc1ccccc1C(=O)N1C(=O)c2ccccc2C(=O)N(C(=O)c2ccccc2N=[N+]=[N-])c2ccccc21`: the growth inhibition is 11.9%.
`CC(C)=CCC/C(C)=C/CNc1ncnc2c1ncn2C1OC(CO)C(O)C1O` (stereo not given): the growth inhibition was 12.9%.
As to `CCC/C(CC)=N\Nc1ccc([N+](=O)[O-])cc1[N+](=O)[O-]`, the growth inhibition is 12.9%.
As for `CNc1c(F)cc(C(=O)O)cc1F`, the growth inhibition is -32.6%.
On to `COc1cc(C2c3cc4c(cc3OC3(OC)COC(=O)C23)OCO4)cc(OC)c1OC` (stereo not given), for which the growth inhibition was -21.1%.
On to `CC(C)(C)c1cc(Nc2c([N+](=O)[O-])cc([N+](=O)[O-])cc2[N+](=O)[O-])cc(C(C)(C)C)c1O`, for which the growth inhibition is -5.4%.
With `O=C(Nc1ccc(Cl)cc1Cl)C(=O)C(C(=O)c1ccc2ccccc2c1)C1OC(=O)c2ccccc21` (stereo not given) the figure was -12.6%; with `O=C(O)C1CC2C3CCC2C1C3=O` (stereo not given), -2.8%.
As to `CC(=O)OC1CC2CC1C1C=CCC21` (stereo not given), the growth inhibition was 6.5%.
As to `COC(=O)c1sc(C(=O)OC)c2c1CS(=O)C2`, the growth inhibition is 5.45%.
As for `Cc1ccc(N=C2C(c3ccccc3)=C(SC3=C(c4ccccc4)C(=Nc4ccc(C)cc4)c4ccccc43)c3ccccc32)cc1`, the growth inhibition was -3%.
Take `COc1ccc(C(C2=C(O)CC(C)OC2=O)C2=C(O)CC(C)OC2=O)cc1` (stereo not given): the growth inhibition was -19.1%.
Turning to `CCN(CC)c1ccccc1-c1ccccc1`, the growth inhibition was 6.05%.
With `N#CC(Nc1ccccc1)c1ccc(C(C#N)Nc2ccccc2)cc1` (stereo not given) the figure was -16.2%.
With `O=c1[nH]c(=O)n(C2CC(O)C(CO)O2)cc1NN=NCCCc1ccccc1` (stereo not given), the growth inhibition is -11.3%.
Consider `CC(C)=CCC/C(C)=C/c1cc(C(=O)O)c2c(ccc3ccccc32)n1`, for which the growth inhibition was 25.1%.
Turning to `COc1ccc2c(c1OC)Oc1c(OC)ccc3c1C(C2)N(C)C[C@@H]3O` (stereo not given in full), the growth inhibition is 26.1%.
Turning to `C[n+]1c(-c2ccc(/C=N/NC(=O)c3cc(O)c(C(=O)N/N=C/c4ccc(-c5cn6ccccc6[n+]5C)cc4)cc3O)cc2)cn2ccccc21`, the growth inhibition was -31.9%.
With `COc1ccccc1Nc1nc(-c2ccc([N+](=O)[O-])o2)cs1`, the growth inhibition is 44%.
With `O=C(c1ccc(CSc2ccc(Cl)cc2)o1)N1CCOCC1`, the growth inhibition was 32.6%.
Turning to `Cc1ccc(S(=O)(=O)N/N=C/C(C)(C)C)cc1`, the growth inhibition is -6.75%.
`CC(=O)NC1CCC2CCCCC2C1` (stereo not given): the growth inhibition is 32.1%.
On to `CCOC(=O)[C@H]1Nc2ccc(Cl)cc2[C@H]2OCC[C@@H]12`, for which the growth inhibition was 3.15%.
Turning to `OC1COCCC(O)(CNCc2ccccc2)C1O` (stereo not given), the growth inhibition was -6.95%.
With `CC12NN=NC1C(=O)NC2=O` (stereo not given) the figure was -3.1%.
With `CC(=O)OC1c2ccccc2Cc2ccccc21` the figure was 19.1%; with `O=C(N/N=C\c1ccc([N+](=O)[O-])cc1)Nc1cccc2ccccc12`, -1%.
With `CC(C)C1CCC2(CC1)CCN(CCCN(C)C)CC2` the figure was 7.25%.
For `OC(c1cc(-c2ccccc2)nc2c1ccc1ccccc12)C1CCCCN1` (stereo not given), the growth inhibition was 11.6%.
`O=C(c1ccc(Cl)s1)C(Cl)C(Cl)c1ccc(Cl)s1` (stereo not given): the growth inhibition was 29.6%.
On to `C=C1C(=O)OC2CC3(CO3)C3C(O)C(O)CC3(C)CC12` (stereo not given), for which the growth inhibition is -42.5%.
As for `CN1CCN(CCCO)CC1`, the growth inhibition was 5.05%.
